{"source": "PubChem BioAssay (EPA / NIEHS)", "key": {"[1]": {"assay": "ACEA_ER_AUC_viability: ACEA Biosciences xCELLigence Real-Time Cell Analysis on Estrogen Receptor Agonism for Viability (AID 2283782);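 also: hit means loss of impedance signal meaning reduced cell growth or viability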", "procedure,_shortened": "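Read-out: real-time electrical impedance (RT-CES) area under curve, loss of signal taken as reduced viability, normalized to DMSO baseline. T-47D cells, charcoal-stripped serum medium, compounds up to 100 uM final, continuous exposure, 80 h.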"}, "[2]": {"target": "chicken Estrogen Receptor (ESR1), ESR1 (gene 396099) (UniProt P06212)", "sequence (P06212 whole entry, looked up, the tested form may be a part)": "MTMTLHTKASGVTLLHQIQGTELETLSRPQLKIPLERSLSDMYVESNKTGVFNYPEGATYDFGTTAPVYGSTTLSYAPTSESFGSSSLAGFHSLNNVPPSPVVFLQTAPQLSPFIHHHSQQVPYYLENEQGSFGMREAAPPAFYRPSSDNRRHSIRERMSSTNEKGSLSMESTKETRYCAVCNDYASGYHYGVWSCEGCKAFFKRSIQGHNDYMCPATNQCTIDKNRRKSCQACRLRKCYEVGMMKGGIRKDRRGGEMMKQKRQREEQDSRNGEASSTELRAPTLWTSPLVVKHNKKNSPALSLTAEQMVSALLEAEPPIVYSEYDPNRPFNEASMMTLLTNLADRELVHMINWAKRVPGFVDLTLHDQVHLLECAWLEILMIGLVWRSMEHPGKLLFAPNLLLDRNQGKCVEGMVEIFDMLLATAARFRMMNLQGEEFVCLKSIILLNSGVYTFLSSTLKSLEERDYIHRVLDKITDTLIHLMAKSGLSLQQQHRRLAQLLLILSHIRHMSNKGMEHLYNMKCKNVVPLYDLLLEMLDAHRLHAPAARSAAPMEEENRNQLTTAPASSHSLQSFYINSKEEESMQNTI", "assay": "ATG_chERa_XSP1: Attagene TRANS-FACTORIAL Multi-Species (XSP1) HepG2 Assay for chicken Estrogen Receptor (ESR1) (AID 2283779)", "procedure,_shortened": "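Read-out: fluorescent reporter mRNA fragments resolved by capillary electrophoresis after RT-PCR and HpaI digestion. Transfected HepG2 cells carried chimeric NR-Gal4 constructs, were dosed 24 h with 3 nM 6-alpha-fluorotestosterone added, and activity was fitted upward relative to DMSO.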"}, "[3]": {"target": "Estrogen receptor (Homo sapiens) (UniProt P03372)", "sequence (P03372 whole entry, looked up)": "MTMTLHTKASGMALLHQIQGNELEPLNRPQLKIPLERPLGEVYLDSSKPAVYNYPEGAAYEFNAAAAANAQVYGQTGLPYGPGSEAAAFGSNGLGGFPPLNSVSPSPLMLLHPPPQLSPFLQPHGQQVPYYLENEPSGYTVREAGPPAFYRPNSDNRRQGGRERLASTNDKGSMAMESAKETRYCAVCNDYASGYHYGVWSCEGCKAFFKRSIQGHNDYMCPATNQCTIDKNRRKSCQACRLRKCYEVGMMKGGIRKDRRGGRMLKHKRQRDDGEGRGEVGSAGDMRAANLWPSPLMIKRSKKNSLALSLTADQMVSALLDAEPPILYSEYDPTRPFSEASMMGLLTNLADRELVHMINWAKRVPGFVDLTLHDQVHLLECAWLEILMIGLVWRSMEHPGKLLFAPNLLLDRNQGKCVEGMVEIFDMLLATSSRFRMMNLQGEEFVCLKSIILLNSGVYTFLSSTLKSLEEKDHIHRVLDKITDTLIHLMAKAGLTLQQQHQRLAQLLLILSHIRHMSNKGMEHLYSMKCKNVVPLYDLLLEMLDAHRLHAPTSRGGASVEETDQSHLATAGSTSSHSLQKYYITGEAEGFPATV", "assay": "ATG_hERa_XSP1: Attagene TRANS-FACTORIAL Multi-Species (XSP1) HepG2 Assay for human Estrogen Receptor (ESR1) (AID 2283780)", "experimental": "(§1) ATG_XSP1_multi-species_TRANS is a cell-based, multiplexed assay created by modifying the existing Attagene TRANS-FACTORIAL system to include a panel of nuclear receptors from some or all the following species: human (Homo sapiens), mouse (Mus musculus), frog (Xenopus laevis), zebrafish (Danio rerio), chicken (Gallus gallus), and turtle (Chrysemys picta). The ECOTOX-FACTORIAL format uses HepG2, a human liver cell line, with measurements taken at 24 hours after chemical dosing in a 24-well plate. Xsp1 included 3 nM 6-alpha-fluorotestosterone to partially stimulate the androgen receptor.ATG_hERa_XSP1 is one of 29 assay components measured or calculated from the ATG_XSP1_multi-species_TRANS assay. It is designed to make measurements of mRNA induction, a form of inducible reporter, as detected with fluorescence intensity signals by Reverse transcription polymerase chain reaction (RT-PCR) and Capillary electrophoresis technology.The assay endpoint ATG_hERa_XSP1 was analyzed in the positive analysis fitting direction relative to DMSO as the negative control and baseline of activity. […] Furthermore, this assay endpoint can be referred to as a primary readout, because this assay has produced multiple assay endpoints where this one serves a reporter gene function. […]"}, "[4]": {"tested_on": "turtle Estrogen Receptor (ESR1), gene 101933533", "assay": "ATG_trERa_XSP1: Attagene TRANS-FACTORIAL Multi-Species (XSP1) HepG2 Assay for turtle Estrogen Receptor (ESR1) (AID 2283781)", "experimental": "as §1, with “receptor.ATG_trERa_XSP1” for “receptor.ATG_hERa_XSP1”, “ATG_trERa_XSP1” for “ATG_hERa_XSP1”"}, "[5]": {"target": "Estrogen receptor beta (Homo sapiens) (UniProt Q92731)", "sequence (Q92731 whole entry, looked up, the tested form may be a part)": "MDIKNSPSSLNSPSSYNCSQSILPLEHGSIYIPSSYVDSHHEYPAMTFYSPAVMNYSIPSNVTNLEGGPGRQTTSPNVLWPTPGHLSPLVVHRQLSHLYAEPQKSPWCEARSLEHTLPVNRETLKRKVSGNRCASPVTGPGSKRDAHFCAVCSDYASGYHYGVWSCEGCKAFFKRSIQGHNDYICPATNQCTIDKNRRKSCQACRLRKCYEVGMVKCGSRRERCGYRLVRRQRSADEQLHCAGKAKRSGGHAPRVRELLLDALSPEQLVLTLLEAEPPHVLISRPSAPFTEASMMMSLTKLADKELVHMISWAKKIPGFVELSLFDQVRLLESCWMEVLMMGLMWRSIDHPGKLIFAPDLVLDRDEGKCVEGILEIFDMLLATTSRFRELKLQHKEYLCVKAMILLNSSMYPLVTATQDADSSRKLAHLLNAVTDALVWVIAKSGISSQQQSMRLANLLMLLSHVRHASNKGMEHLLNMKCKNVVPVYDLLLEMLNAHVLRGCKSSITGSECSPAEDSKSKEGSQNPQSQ", "assay": "ATG_hERb_XSP1: Attagene TRANS-FACTORIAL Multi-Species (XSP1) HepG2 Assay for human Estrogen Receptor (ESR2) (AID 2283788)", "procedure,_shortened": "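Transient MRTU transfection of HepG2; ERβ–GAL4 TRANS format; 24 h dosing; 3 nM 6α-fluorotestosterone co-added; RNA → RT-PCR → 6-FAM primer extension → CE; activity vs DMSO.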"}, "[6]": {"assay": "ATG_M_06_XSP1: Attagene TRANS-FACTORIAL Multi-Species (XSP1) HepG2 Assay for M06 Transcription Factor (Internal Marker) (AID 2283790)", "procedure,_shortened": "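This background-control readout tracks M06 reporter mRNA, measured by RT-PCR and capillary electrophoresis. HepG2 cells transiently carrying the GAL4-UAS reporter panel were dosed for 24 h with 3 nM 6-alpha-fluorotestosterone added for partial AR stimulation; increases were scored relative to DMSO.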"}, "[7]": {"assay": "ATG_M_61_XSP1: Attagene TRANS-FACTORIAL Multi-Species (XSP1) HepG2 Assay for M61 Transcription Factor (Internal Marker) (AID 2283797)", "procedure,_shortened": "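Background-control readout: reporter transcripts measured by RT-PCR and capillary electrophoresis 24 h after dosing transiently transfected HepG2 multi-reporter cells, with 3 nM 6-alpha-fluorotestosterone present. Fitted in the positive direction relative to DMSO.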"}, "[8]": {"assay": "ATG_M_19_XSP1: Attagene TRANS-FACTORIAL Multi-Species (XSP1) HepG2 Assay for M19 Transcription Factor (Internal Marker) (AID 2283798)", "procedure,_shortened": "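Readout is reporter mRNA induction quantified via RT-PCR, 6-FAM labeling, HpaI digestion and capillary electrophoresis, fitted in the positive direction versus DMSO baseline. Transfected HepG2 cells exposed 24 h, medium including 3 nM 6-alpha-fluorotestosterone.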"}}, "note": "Inconclusive results are not listed. Active and inactive are the calls of the source. The calls were made as follows: active = hit-call score of the fitted dose curve at least 0.9, where 1 is the maximum; inconclusive = response in the unintended direction; inactive = score below 0.9."}
{"smiles": "O=C(O)CCCCCCCC(=O)O", "values": [{"measurement": "outcome", "setting": "[1]", "value": "inactive"}]}
{"smiles": "Cc1ccc(C(C)C)cc1O", "values": [{"measurement": "outcome", "setting": "[1]", "value": "inactive"}]}
{"smiles": "CCCCCC(=O)OCCc1ccccc1", "values": [{"measurement": "AC50", "setting": "[1]", "value": "78.9 µM (active)"}]}
{"smiles": "O=C(O)c1ccc(C(=O)O)cc1", "values": [{"measurement": "outcome", "setting": "[1]", "value": "inactive"}]}
{"smiles": "O=C1c2ccccc2C(=O)N1SC1CCCCC1", "values": [{"measurement": "AC50", "setting": "[1]", "value": "50 µM (active)"}]}
{"smiles": "O=C(O)c1cccc([N+](=O)[O-])c1", "values": [{"measurement": "outcome", "setting": "[1]", "value": "inactive"}]}
{"smiles": "c1ccc(CCCc2ccccn2)cc1", "values": [{"measurement": "outcome", "setting": "[1]", "value": "inactive"}]}
{"smiles": "C=CCOc1nc(OCC=C)nc(OCC=C)n1", "values": [{"measurement": "outcome", "setting": "[1]", "value": "inactive"}]}
{"smiles": "O=C=NC1CCC(CC2CCC(N=C=O)CC2)CC1", "note": "(centres undefined)", "values": [{"measurement": "AC50", "setting": "[1]", "value": "28.5 µM (active)"}]}
{"smiles": "O=C(Cl)c1cccc(C(=O)Cl)c1", "values": [{"measurement": "outcome", "setting": "[1]", "value": "inactive"}]}
{"smiles": "CC(C)=CCC/C(C)=C/COC=O", "values": [{"measurement": "outcome", "setting": "[1]", "value": "inactive"}]}
{"smiles": "CCCCCCCCC=O", "values": [{"measurement": "outcome", "setting": "[1]", "value": "inactive"}]}
{"smiles": "CCC(=O)OCCC(C)CCC=C(C)C", "note": "(centres undefined)", "values": [{"measurement": "AC50", "setting": "[1]", "value": "78.6 µM (active)"}]}
{"smiles": "CC(=O)Nc1ccc(C)cc1C", "values": [{"measurement": "outcome", "setting": "[1]", "value": "inactive"}]}
{"smiles": "CC(C)[C@@H]1CC[C@@H](C)CC1=O", "values": [{"measurement": "outcome", "setting": "[1]", "value": "inactive"}]}
{"smiles": "CC(=O)C(=O)O", "values": [{"measurement": "AC50", "setting": "[1]", "value": "78 µM (active)"}]}
{"smiles": "O=c1[nH]nnc2ccccc12", "values": [{"measurement": "outcome", "setting": "[1]", "value": "inactive"}]}
{"smiles": "Clc1nc(C(Cl)(Cl)Cl)c(Cl)c(Cl)c1Cl", "values": [{"measurement": "AC50", "setting": "[1]", "value": "24.1 µM (active)"}]}
{"smiles": "CC(=O)OCCC(C)CC(C)(C)C", "note": "(centres undefined)", "values": [{"measurement": "outcome", "setting": "[1]", "value": "inactive"}]}
{"smiles": "C=C(C)C(=O)O", "values": [{"measurement": "outcome", "setting": "[1]", "value": "inactive"}]}
{"smiles": "CCCC(=O)c1cc(O)c(O)cc1O", "values": [{"measurement": "outcome", "setting": "[1]", "value": "inactive"}]}
{"smiles": "CC(C)=CCC[C@](C)(O)[C@@H]1CC=C(C)CC1", "values": [{"measurement": "AC50", "setting": "[1]", "value": "84.5 µM (active)"}]}
{"smiles": "CCCC(=O)OCCC(C)CCC=C(C)C", "note": "(centres undefined)", "values": [{"measurement": "AC50", "setting": "[1]", "value": "77.8 µM (active)"}]}
{"smiles": "CC(CC(C)(C)C)CC(C)(C)CC(C)(C)C", "note": "(centres undefined)", "values": [{"measurement": "outcome", "setting": "[1]", "value": "inactive"}]}
{"smiles": "CC1CCC2CC1C2(C)C", "note": "(centres undefined)", "values": [{"measurement": "outcome", "setting": "[1]", "value": "inactive"}]}
{"smiles": "CN(CCOc1ccc(CC2SC(=O)NC2=O)cc1)c1ccccn1", "note": "(centres undefined)", "values": [{"measurement": "AC50", "setting": "[2]", "value": "0.0353 µM (active)"}, {"measurement": "outcome", "setting": "[3]", "value": "inactive"}, {"measurement": "AC50", "setting": "[4]", "value": "0.0372 µM (active)"}, {"measurement": "outcome", "setting": "[5]", "value": "inactive"}, {"measurement": "outcome", "setting": "[6]", "value": "inactive"}, {"measurement": "outcome", "setting": "[7]", "value": "inactive"}]}
{"smiles": "CC(=O)C=CC1=C(C)CCCC1(C)C", "values": [{"measurement": "outcome", "setting": "[1]", "value": "inactive"}]}
{"smiles": "O=C1CCCCCCCCCCCCCCO1", "values": [{"measurement": "outcome", "setting": "[1]", "value": "inactive"}]}
{"smiles": "C=C(C)C1CCC(C)CC1O", "note": "(centres undefined)", "values": [{"measurement": "AC50", "setting": "[1]", "value": "50 µM (active)"}]}
{"smiles": "O=S(=O)(O)NC1CCCCC1", "values": [{"measurement": "AC50", "setting": "[1]", "value": "50 µM (active)"}]}
{"smiles": "CC(C)c1cccc(O)c1", "values": [{"measurement": "outcome", "setting": "[1]", "value": "inactive"}]}
{"smiles": "CC1(C)[C@H]2CC[C@]1(C)[C@H](O)C2", "values": [{"measurement": "outcome", "setting": "[1]", "value": "inactive"}]}
{"smiles": "C=CC(=O)NCOCC(C)C", "values": [{"measurement": "outcome", "setting": "[1]", "value": "inactive"}]}
{"smiles": "CN(C)C(=N)N=C(N)N", "values": [{"measurement": "outcome", "setting": "[8]", "value": "inactive"}]}
